Holding throughout (assay): NCI-60 one-dose screen, 48 h (100 = growth as untreated, 0 = no growth, -100 = all killed)
One experiment deals with NCI-H23 lung. The note with it: 10 µM unless noted.
Another experiment deals with NCI-H226 lung. The note with it: 10 µM unless noted.
Another experiment concerns NCI-H322M lung. To be noted: 10 µM unless noted.
The test system of another experiment is HOP-62 NSCLC. To be noted: 10 µM unless noted.
A further experiment relates to HOP-92 NSCLC. To be noted: 10 µM.
Another experiment concerns NCI-H522 lung. To be noted: 10 µM.
The next experiment deals with A549/ATCC NSCLC. The note with it: 10 µM unless noted.
In a further experiment the test system is 786-0 renal. The note with it: 10 µM unless noted.
The subject of another experiment is COLO 205 colon. To be noted: 10 µM unless noted.
Another experiment deals with NCI-H460 lung. The note with it: 10 µM unless noted.

Several values for one entry are separate records, joined by “and”; a condition that tells them apart may be missing. Equal entries are not always repeated. About 83,000 compounds went through this panel and 20% of them were active in at least one assay; those are over-represented in the sample as a whole.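 Assay: single dose, 48 h. Readout: percent growth (0 = no net growth; negative = cell death). Active: <10.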 A number with no mark means an inactive call. Activity calls are given as the source filed them.

As to `O=C(CO)C(O)C(O)C(O)C(O)CO` (stereo not drawn), the growth in the experiment with NCI-H23 lung was 104% and 102%; in the experiment with NCI-H226 lung, 96.2% and 101%; in the experiment with NCI-H322M lung, 107% and 105%; with HOP-62 NSCLC it was 105%; in the experiment with HOP-92 NSCLC it was 116% and 105%; in the experiment on NCI-H522 lung, 102% and 108%. In addition, the growth is 97.5% and 96.1% in the experiment with A549/ATCC NSCLC; 105% with 786-0 renal; 107% and 103% with COLO 205 colon.

`CC(=O)Nc1ccc(S(N)(=O)=O)cc1`: the growth is 100% with NCI-H23 lung; 107% and 102% in the experiment on NCI-H226 lung; 113% and 92.5% in the experiment on NCI-H322M lung; 89.4% and 103% in the experiment on HOP-62 NSCLC; 96.6% in the experiment with HOP-92 NSCLC; 98.3% and 80.4% with NCI-H522 lung. The growth in the experiment on A549/ATCC NSCLC is 96% and 103%; in the experiment with 786-0 renal, 97.9% and 94.5%; in the experiment with COLO 205 colon, 99.7% and 102%.

Regarding `O=C1c2c(O)ccc(O)c2C(=O)c2c(NCCNCCO)ccc(NCCNCCO)c21`, the growth in the experiment with NCI-H23 lung is -59% (active) and -79.5% (active); in the experiment with NCI-H226 lung, -55.7% (active) and -60.1% (active); in the experiment on NCI-H322M lung, -29.2% (active) and -9.24% (active); in the experiment with HOP-62 NSCLC it was -53.4% (active) and -65.5% (active); in the experiment with NCI-H460 lung, -57% (active) and -52.8% (active); in the experiment with HOP-92 NSCLC, -56.9% (active). The growth is -91.7% (active) and -66.8% (active) in the experiment with NCI-H522 lung; -51.4% (active) and -77.6% (active) with A549/ATCC NSCLC; -15.8% (active) and -50.5% (active) in the experiment with 786-0 renal; -69.5% (active) and -74.4% (active) in the experiment on COLO 205 colon.

For the compound `Nc1ccc2c(O)cc(S(=O)(=O)O)cc2c1`, the growth is 96% and 91.9% in the experiment with NCI-H226 lung; 103% and 119% in the experiment with NCI-H322M lung; 86.1% and 92.4% in the experiment on HOP-62 NSCLC; 80.9% in the experiment with HOP-92 NSCLC; 106% and 88.1% in the experiment on NCI-H522 lung; 105% and 92.1% in the experiment with A549/ATCC NSCLC. The growth in the experiment on 786-0 renal is 98.9% and 105%.

As for `COc1cc(C(O)C2C(=O)OCC2C2(c3ccc4c(c3)OCO4)SCCCS2)cc(OC)c1OC` (stereo not drawn), the growth is 100% with NCI-H226 lung; 104% in the experiment with NCI-H322M lung; 101% with HOP-62 NSCLC; 107% in the experiment on NCI-H460 lung; 77.8% in the experiment on HOP-92 NSCLC; 86.5% in the experiment on NCI-H522 lung. Moreover, the growth in the experiment on A549/ATCC NSCLC is 97.1%; in the experiment on 786-0 renal it was 103%.

As to `CCCCCCCCCCCCCCCc1ccc(N)c(OC2OC(CO)C(O)C(O)C2O)c1` (stereo not drawn), the growth in the experiment on NCI-H226 lung was 96.4%; in the experiment with NCI-H322M lung, 77.1%; with HOP-62 NSCLC, 73.9%; in the experiment on HOP-92 NSCLC it was 82%; in the experiment on NCI-H522 lung it was -63.5% (active); with A549/ATCC NSCLC, 86%. Also, in the experiment with 786-0 renal, the growth was 81.7%.

As for `O=C1OC(c2ccccc2)=N/C1=C\c1ccccc1`, the growth with NCI-H226 lung is 90.9%; in the experiment on NCI-H322M lung, 96.2%; with HOP-62 NSCLC it was 99.6%; in the experiment on HOP-92 NSCLC, 88.7%; in the experiment on NCI-H522 lung it was 108%; with A549/ATCC NSCLC it was 95.6%. Moreover, the growth in the experiment with 786-0 renal is 95.9%.

For the compound `CN(C)c1ccc(/C=C\C(=O)c2ccccc2)cc1`, the growth is 92.6% and 98.6% and 101% in the experiment on NCI-H226 lung; 97.2% and 103% and 88.5% with NCI-H322M lung; 102% and 101% in the experiment with HOP-62 NSCLC; 103% and 99.8% and 86.1% in the experiment with HOP-92 NSCLC; 64.3% and 60.4% and 52.7% with NCI-H522 lung; 67% and 79.8% and 82.4% in the experiment with A549/ATCC NSCLC. In addition, the growth in the experiment on 786-0 renal was 90.9% and 89.7% and 80.8%.

For the compound `NC1CCC(C(=O)O)CC1` (stereo not drawn), the growth in the experiment with NCI-H226 lung is 104% and 99.6%; with NCI-H322M lung it was 117% and 105%; with HOP-62 NSCLC it was 100% and 91.2%; with HOP-92 NSCLC, 83.3% and 91.7%; in the experiment with NCI-H522 lung it was 97.4% and 96%; in the experiment on A549/ATCC NSCLC, 107% and 108%. For the same compound, the growth in the experiment on 786-0 renal was 102% and 103%.

Regarding `CC(=O)NCC(=O)c1ccc([N+](=O)[O-])cc1`, the growth is 98% in the experiment on NCI-H226 lung; 103% with NCI-H322M lung; 95.8% in the experiment with HOP-62 NSCLC; 108% in the experiment on HOP-92 NSCLC; 109% with NCI-H522 lung; 101% in the experiment on A549/ATCC NSCLC. Also, the figures for the growth in the experiment with 786-0 renal and in the experiment on COLO 205 colon were 103% and 105%, respectively.

As for `CC(C)NCC(O)c1ccc(O)c(O)c1` (stereo not drawn), the growth is 88.4% and 114% and 98.8% in the experiment with NCI-H226 lung; 92.1% and 96.7% and 106% with NCI-H322M lung; 97.9% and 90.6% and 86.7% in the experiment on HOP-62 NSCLC; 108% and 101% and 105% in the experiment with NCI-H460 lung; 60.1% and 59% and 68.4% in the experiment on HOP-92 NSCLC; 82.4% and 140% in the experiment with NCI-H522 lung. In addition, the growth is 106% and 119% and 103% in the experiment on A549/ATCC NSCLC; 94.9% and 90.6% and 99.7% in the experiment on 786-0 renal; 107% and 114% and 104% in the experiment with COLO 205 colon.

Turning to `CC(C)C(C)(C)c1ccc(O)cc1`, the growth in the experiment with NCI-H226 lung is 99.3%; with NCI-H322M lung, 102%; in the experiment on HOP-62 NSCLC, 104%; in the experiment on NCI-H460 lung, 104%; with NCI-H522 lung, 99.7%; with A549/ATCC NSCLC it was 102%.

For the compound `CCCCOc1ccc(Nc2cc(Cl)ccc2C(=O)O)cn1`, the growth in the experiment on NCI-H226 lung was 109% and 97.5%; in the experiment on NCI-H322M lung, 110% and 105%; in the experiment on HOP-62 NSCLC, 88.4% and 90%; with NCI-H460 lung, 104% and 99%; in the experiment on HOP-92 NSCLC, 74.8%; in the experiment with NCI-H522 lung, 46.4% and 98.2%. Further, the growth in the experiment with A549/ATCC NSCLC was 96.5% and 98.1%; in the experiment with 786-0 renal, 92%; in the experiment with COLO 205 colon, 119% and 103%.

For the origin of these results see PubChem BioAssay (NCI).
